Laboratory results reported in ChEMBL document CHEMBL3988442, “University of Dundee, Small-Polar-MMV Screening Library” (2021).
Among all 38,000 compounds or so, about 1,200 (3.2%) showed an effect of 50% or more. The median lay at about -58%. The entries come from a sample that favours strong results as a whole.

System: Plasmodium falciparum
Test: Calibr Malaria Delayed Death Assay SOP
Assay type: functional, organism-based
Design: scale not given: in the data most compounds retested in dose-response had high values
Conditions: concentration 4.99e-06 (unit not given; other assays of the set use mol/L)

Going from `Cn1nc(-c2ccccc2)c(Cl)c1C(=O)O` to `CN1CCN(Cc2ccccc2CNC(=O)c2cc(Cl)ccc2F)CC1`, the “Percent Effect” value rises from 13.43% to 65.2%.

Compared with `CC(C)S(=O)(=O)NCC(Cc1cccc(F)c1)N1CCNC1=O` (stereo unspecified), `O=C(c1ccco1)N1C[C@H]2CN(Cc3cccc(F)c3)C(=O)[C@H]2C1` is lower in “Percent Effect” value: -68.63% for the first, -97.73% for the second.

First: COc1ccc(CNc2nc(N3CCOCC3)ns2)cc1
Second: O=C(COc1ccccc1NCc1ccc(F)cc1)N1CCOCC1
The “Percent Effect” value of the first is higher: -61.76% for the first, -94.22% for the second.

Going from `Cc1ccc(CCNC(=O)CC2COCCN2S(=O)(=O)N(C)C)o1` (stereo unspecified) to `Cc1ccc(CNC(C)c2nnc3n2CCCC3)o1` (stereo unspecified), the “Percent Effect” value falls from -12.87% to -20.3%.

Going from `CC(C)c1nncn1CCNC(=O)c1ccc(Cl)cc1O` to `CCn1cnnc1CNC(=O)c1cc(F)ccc1OC`, the “Percent Effect” value falls from -118.9% to -155.2%.

First: Cc1nccc(-c2cccc(NCC(=O)NCC(=O)N3CCCC3)c2)n1
Second: O=C(CNC(=O)N1CCN(c2cccc(Cl)c2)CC1)Nc1ccccn1
The “Percent Effect” value of the first is higher: -89.65% for the first, -109.2% for the second.

Going from `Cc1cnc(C(=O)N2CC[C@@H]3CN(c4ncccn4)CCO[C@@H]3C2)cn1` to `Cc1nc(C)n(C2CCCN(C(=O)CCCNc3ncccn3)C2)n1` (stereo unspecified), the “Percent Effect” value falls from -80.08% to -99.16%.

Going from `Cc1nc(CO[C@H]2CN(Cc3cccs3)[C@@H]3COC[C@H]23)cs1.O=C(O)C(F)(F)F.O=C(O)C(F)(F)F` to `COCC1CC2(CCN(CC3CC3)CC2)CN1Cc1ccccn1.O=C(O)C(F)(F)F.O=C(O)C(F)(F)F` (stereo unspecified), the “Percent Effect” value rises from -73.25% to 39.61%.

Going from `Cc1nc(CNC(=O)Nc2cc(F)ccc2OC(F)F)no1` to `CCN1CCN(c2ccc(F)cc2C(C)NCc2noc(C)n2)CC1` (stereo unspecified), the “Percent Effect” value rises from -136.5% to 52.85%.

First: CCN1CCN(c2ccc(F)cc2C(C)NCc2nc(C)no2)CC1 (stereo unspecified)
Second: CN1CCN(c2ccc(F)cc2C(N)=O)CC1
The “Percent Effect” value of the first is higher: 4.183% for the first, -109.6% for the second.

Going from `CC(COc1ccccc1)NCc1cn2ccccc2n1` (stereo unspecified) to `CN1CC[C@H](N(Cc2ccccc2)Cc2ccccc2)C[C@H](O)C1`, the “Percent Effect” value rises from -27.04% to 71.85%.

Compared with `Cc1ccc(C(=O)N2CCC3(CCC(=O)N(C(C)C)C3)CC2)c(O)c1`, `CCOCC1CC2(CCN(C(=O)c3ccc4ccccc4n3)CC2)CO1.O=C(O)C(F)(F)F` (stereo unspecified) is higher in “Percent Effect” value: -20.48% for the first, 2.806% for the second.

First: COC(=O)c1ccc(C2CC(=O)Nc3c2cnn3C)cc1 (stereo unspecified)
Second: COC(=O)c1cc2c(=O)n(C3CC3)ccc2nc1C
The “Percent Effect” value of the first is lower: -67.54% for the first, -61.53% for the second.

First: CCc1noc(CN2CCCC(Cn3nc(C)nc3C)C2)n1 (stereo unspecified)
Second: Cc1ccc(OCCC(=O)N2CCCC(n3nc(C)nc3C)C2)cc1 (stereo unspecified)
The “Percent Effect” value of the first is lower: -109.5% for the first, 0.003662% for the second.

Going from `CN(C)c1ccc(C(=O)N2CCN(Cc3cscn3)CC2)cc1F` to `CN1CCN(Cc2ccccc2CNC(=O)c2cc(Br)ccc2F)CC1`, the “Percent Effect” value rises from -147.3% to 76.59%.

Going from `Oc1ccc2oc3c(c2c1CN1CCOCC1)CCCC3` to `CCC1CN(Cc2c(O)ccc3oc4c(c23)CCCC4)CCO1` (stereo unspecified), the “Percent Effect” value rises from 15.46% to 59.59%.

Going from `NC(=O)C1CN(Cc2c(O)ccc3oc4c(c23)CCCC4)CCO1` (stereo unspecified) to `O=C(NCc1ccccc1CN1CCOCC1)c1ccc(Br)cc1F`, the “Percent Effect” value falls from -24.38% to -44.16%.

Compared with `CN1CCC(N(C)C[C@H]2CC[C@@H](Cc3ccc4occc4c3)O2)CC1`, `CN1CCC(N(C)C[C@H]2CC[C@@H](Cc3cccc(O)c3)O2)CC1` is lower in “Percent Effect” value: 85.36% for the first, 56.23% for the second.

Going from `CCN1CCN(C[C@H]2CC[C@@H](Cc3ccc4c(c3)OCO4)O2)CC1` to `CN1CCN(C[C@H]2CC[C@@H](Cc3ccc4c(c3)OCO4)O2)CC1`, the “Percent Effect” value falls from -22.56% to -29.46%.

First: COc1ccc(C[C@@H]2CC[C@H](CN(C)C3CCN(C)CC3)O2)cc1
Second: CN1CCC(N(C)C[C@H]2CC[C@@H](Cc3cccc(CO)c3)O2)CC1
The “Percent Effect” value of the first is higher: 49.48% for the first, -136% for the second.

Compared with `CCCc1ccc(C(=O)N2CCc3c(nc(C)nc3N(C)C)C2)cc1`, `Cc1ccc(CCNC(=O)Cn2nc(C)n(Cc3ccccc3)c2=O)s1` is higher in “Percent Effect” value: -63.88% for the first, -1.162% for the second.

Going from `COc1ccc([C@@H]2NC(=O)N[C@H]3OCCC[C@H]32)cc1` to `CSc1ccc(OCCN2CCNC(=O)C2C)cc1` (stereo unspecified), the “Percent Effect” value falls from 13.26% to -33.67%.

First: CN(Cc1nnc(C2CC2)n1C)S(=O)(=O)Cc1ccccc1F
Second: Cn1ccnc1CN1CCN(CC(=O)NCc2ccccc2F)CC1
The “Percent Effect” value of the first is lower: -39.05% for the first, -19.05% for the second.

First: Cc1cc(NC(=O)N(C)CCN2CCN(c3ccccc3)CC2)on1
Second: Cc1cc(NC(=O)NC(C)CN2CCN(c3ccccc3)CC2)on1 (stereo unspecified)
The “Percent Effect” value of the first is lower: -52.94% for the first, 58.09% for the second.

Compared with `Cc1cc(NC(=O)CN(c2ccccc2)C(C)C)on1`, `CN(C)c1ccc(C(=O)NCC2(c3ccccc3)CCOCC2)cc1` is lower in “Percent Effect” value: -10.54% for the first, -48.74% for the second.

First: COCC1CC2(CCN(Cc3ccoc3)CC2)CN1Cc1ccccn1 (stereo unspecified)
Second: COCC1CC2(CCN(Cc3nccs3)CC2)CN1Cc1ccccn1.O=C(O)C(F)(F)F.O=C(O)C(F)(F)F.O=C(O)C(F)(F)F (stereo unspecified)
The “Percent Effect” value of the first is higher: 55.13% for the first, -3.583% for the second.

Compared with `CCOc1ccc(-c2c(C#N)c(N)nc3c2COCC3)cn1`, `Cc1nnc(NCC2(c3ccccc3)CCOCC2)c(C#N)c1C` is higher in “Percent Effect” value: -92.51% for the first, 3.02% for the second.

Going from `CC(=O)N(Cc1noc(C2CC2)n1)C1CCN(Cc2ccccn2)C1` (stereo unspecified) to `CN1CC[C@H](N(Cc2ccccc2)CC2CC2)C[C@H](O)C1`, the “Percent Effect” value rises from -1.635% to 80.63%.

Going from `O=C(O)C(F)(F)F.O=C(O)C(F)(F)F.O=C(c1ccnnc1)N1CCN(Cc2cccnc2)c2ncccc2C1` to `O=C(O)C(F)(F)F.O=C(O)C(F)(F)F.c1coc(CN2CCCn3c(CN4CCOCC4)nnc3C2)c1`, the “Percent Effect” value rises from -70.53% to -56.94%.

First: CN1CC[C@H](N(Cc2ccccc2)C2COC2)C[C@H](O)C1
Second: CN1CC[C@H](N(C)Cc2ccccc2)C[C@H](O)C1
The “Percent Effect” value of the first is higher: 43.99% for the first, 2.065% for the second.

First: CN1CCC(N(C)CCC(=O)N2CCC(CCc3ccccc3)CC2)C1 (stereo unspecified)
Second: c1ccc(CCCN2CCOC(Cn3cccn3)C2)cc1 (stereo unspecified)
The “Percent Effect” value of the first is higher: 17.74% for the first, -23.01% for the second.

First: CN(CC1CC1)C(=O)CN(Cc1cccc(O)c1)C1CCC(O)CC1 (stereo unspecified)
Second: Oc1cccc(CNCCC2CCCO2)c1 (stereo unspecified)
The “Percent Effect” value of the first is lower: -102.5% for the first, -6.783% for the second.

Compared with `O=c1[nH]c(CN2CCOC(Cn3cccn3)C2)nc2ccccc12` (stereo unspecified), `CC1CCN(C(CNC(=O)CCn2cccn2)c2cccs2)CC1` (stereo unspecified) is higher in “Percent Effect” value: -93.34% for the first, -77% for the second.

First: Cc1cc(CN2CCN(C(=O)C(C(C)C)n3cncn3)CC2)no1 (stereo unspecified)
Second: Nc1ncc(C(=O)N2CCN(c3nccs3)CC2)cc1Cl
The “Percent Effect” value of the first is higher: -20.49% for the first, -61.47% for the second.

Going from `NC(=O)CCN(CC(=O)NCc1ccccn1)c1ccc(F)cc1` to `CCCNC(=O)CCC(=O)n1nc(C)c2ccccc21`, the “Percent Effect” value rises from -98.56% to -0.03666%.

First: O=C(Nc1ccccc1)N1C[C@H]2C[C@H](C(=O)N3CCOCC3)[C@@H](C1)O2
Second: O=C(NCC(c1cccs1)N1CCOCC1)c1ccc(F)cc1Cl (stereo unspecified)
The “Percent Effect” value of the first is lower: -95.7% for the first, -47.97% for the second.

Going from `CNC(=O)c1ccc(CNC(=O)c2ccc(Cl)cc2F)cc1` to `CN1CCN(Cc2ccccc2CNC(=O)c2ccc(Cl)cc2F)CC1`, the “Percent Effect” value rises from -28.69% to 76.33%.

Going from `CN1CCN(Cc2ccccc2CNC(=O)c2ccc(Br)cc2)CC1` to `CN1CCN(Cc2ccccc2CNC(=O)c2ccc(Br)cc2F)CC1`, the “Percent Effect” value rises from 45.05% to 47.71%.

Going from `CN1CCN(C(CNC(=O)c2ccc(Cl)cc2F)c2cccs2)CC1` (stereo unspecified) to `Cn1ccc(C(=O)NCc2ccccc2CN2CCCCC2)cc1=O`, the “Percent Effect” value falls from 51.8% to -63.4%.

Compared with `Cc1cc(N(C)CCN(C)C2CCCC2)n2nc(C)cc2n1`, `Cc1cc(N(C)CCN(C)C)n2nc(C)cc2n1` is lower in “Percent Effect” value: 53.42% for the first, -114.6% for the second.

Compared with `Cc1cc(C)nc(N(C)CCN(C)C2CCCC2)n1`, `COc1cc(CNc2cc(N3CCCC3CO)ncn2)ccn1` (stereo unspecified) is lower in “Percent Effect” value: 27.63% for the first, -84.2% for the second.

Compared with `COc1ccccc1C1(CNCc2ccc(C#N)cc2)CCOCC1`, `COc1ccccc1C1(CNCc2cccc(C#N)c2)CCOCC1` is lower in “Percent Effect” value: 76% for the first, 66.05% for the second.

Going from `COc1ccccc1C1(CNc2cn[nH]c(=O)c2Cl)CCOCC1` to `COc1ccccc1C1(CNCc2cccc(O)c2)CCOCC1`, the “Percent Effect” value rises from -35.38% to 82.33%.

Going from `COc1ccccc1C1(CNCc2ccc([S+](C)[O-])cc2)CC1` (stereo unspecified) to `COc1ccccc1C1(CNc2ccc(C(=O)N(C)C)cn2)CC1`, the “Percent Effect” value falls from 68.71% to -78.51%.

First: COc1cc(OC)c(CNC(=O)NCc2ccc(C#N)cc2)c(OC)c1
Second: COc1ccc(CN(C)Cc2cccc(C#N)c2)c(OC)c1
The “Percent Effect” value of the first is lower: -15.69% for the first, 25.49% for the second.

Going from `CS(=O)(=O)C1(CNCc2cccc(-n3cccn3)c2)CCOCC1` to `Cl.N#Cc1ccc(CNCC2(c3ccccc3)CCOCC2)cc1`, the “Percent Effect” value rises from -93.15% to 82.55%.

First: COc1ccccc1C1(CNc2ncc(S(N)(=O)=O)s2)CC1
Second: COCCOCC(=O)Nc1ccccc1F
The “Percent Effect” value of the first is lower: -83.98% for the first, -49.03% for the second.

Compared with `CN1CCC/C1=N\S(=O)(=O)c1ccc(NC(=O)c2ccsc2)cc1`, `COc1cccc(N2CCC(CNCc3cccc(C#N)c3)C2)c1` (stereo unspecified) is lower in “Percent Effect” value: -6.415% for the first, -60.34% for the second.

First: Cl.Nc1cccnc1N1CCCCCC1
Second: C[C@@H]1CN(CCC(=O)NCc2ccccc2Cl)C[C@@]1(O)C1CC1
The “Percent Effect” value of the first is lower: -85.39% for the first, 46.32% for the second.

Going from `CCSc1ccc(C(=O)NCCc2nnc(-c3ccco3)[nH]2)cn1` to `CC(OCC1CC1)C(=O)NCCC(=O)Nc1ccccn1` (stereo unspecified), the “Percent Effect” value rises from -77.1% to -13.51%.

`COc1ccc(OC)c(Nc2nc3c(C)nn(C)c3c(=O)n2C)c1` was tested, and the “Percent Effect” value was -88.36%.
